# Data published in the OligoGym collection.
# Target: YPEL3
# Assay: pooled miR-30 sensor sort-seq; sequence = guide strand
# Details: shRNA
# Note: reference of the scale not given here.
row,Sequence,sensor-assay potency score (higher = more potent)
1,TTGTACTTCTGGCTGCTCTCAA,0.24
2,ATATACAGGAGCTAGATCCGTC,0.357
3,TTTGAAATCCGCACCATGGCGG,-0.368
4,TCTTGCAGTTCTCGCAGTGGAT,-1.02
5,TTGGAGATGAGGTCGTCGTGGT,0.122
6,TATACCTCCGGTGACAATCATC,-1.49
7,TTATGTACAAACGCTACAGAAC,-1.18
8,TTGAGTTCAATGATGTACTTCC,0.797
9,TTCAATGATGTACTTCCCCTCT,-0.135
10,TTCTCGCAGTGGATGTCGGCGA,-0.367
11,TTCCCCTCTTTGTACTTCTGGC,-0.928
12,ACAATCATCCAAGTAGGCCTGA,0.225
